Screen size: about 1,500 compounds; about 1,400 (93%) were called active. The rule behind the calls is not given here. So high a share suggests a set chosen from earlier hits. A selection follows. Entries with a potency or affinity are not part of this list.

A short description of this assay: viability of PTEN-deleted HCT116 cells – cell-based, HCT116 PTEN knockout, dose response (AID 1047). The settings on record: CellTiter-Glo, 60 h; series mostly up to 30 µM. In general terms: In ATP-based viability assays light output follows the ATP content of the culture.
For the molecule `O=C(NC(=S)Nc1ccc2c(c1)OCO2)c1ccc(Cl)cc1`, the molecule was classed as inactive.
As for `CCN(CC)c1ccc(N=Cc2ccc(N(CC)CC)cc2O)cc1`, the outcome was inactive.
For `Cc1ccc(C(=O)Nc2ccccc2C(=O)NC(C(=O)O)C(C)C)cc1` (centres undefined), the molecule was called inactive.
On to `Cc1cc(NS(=O)(=O)c2ccccc2)cc(Cl)c1O`, for which the outcome was inactive.
As for `O=C(Nc1cccc2ccccc12)N1CCN(Cc2ccc3c(c2)OCO3)CC1`, the outcome was inactive.
Consider `CCCCn1c(=NC(=O)c2ccco2)c(C(=O)OCC)cc2c(=O)n3ccccc3nc21`, for which the molecule was classed as inactive.
Take `CS(=O)(=O)c1nc(-c2cccs2)cc(C(F)(F)F)n1`: the result was inactive.
As to `COCCNC(=O)NC1(C(F)(F)F)Oc2ccc(Cl)cc2O1` (centres undefined), the molecule was classed as inactive.
Regarding `O=C(NCc1ccc(F)cc1)C1C2C=CC3(CN(Cc4cccnc4)C(=O)C13)O2` (centres undefined), the molecule was classed as inactive.
Take `COc1ccc(S(=O)(=O)CCC(=O)N(C)c2ccc(OC)cc2OC)cc1`: the result was inactive.
As for `Cc1c(Cl)ccc2sc(NC(=O)CN3C(=O)c4ccccc4C3=O)nc12`, the call was inactive.
`CCCCN(C)C(=O)C1CCC(=O)N(c2cc(OC)c(OC)c(OC)c2)C1c1ccc(OC)cc1` (centres undefined): the call was inactive.
As to `CCCCS/C(N)=N/N=C/c1ccccc1O`, the result was inactive.
Turning to `N/C(=N\c1nc(C(F)(F)F)cc(=O)[nH]1)Nc1ccc(Cl)cc1`, the molecule was classed as inactive.
As to `COc1ccc(N2CCN(C(c3cc(OC)ccc3OC)c3nnnn3CC3CCCO3)CC2)cc1` (centres undefined), the outcome was inactive.
Regarding `N/C(=N\OC(=O)C12CC3CC(CC(C3)C1)C2)c1ccccc1`, the molecule was called inactive.
For the molecule `Cc1cc(C)c2c(=O)n(CC(=O)N3CCC(Cc4ccccc4)CC3)sc2n1`, the molecule was called inactive.
With `COC(=O)CN1C(C)=Nc2ccc(Br)cc2C1c1ccccc1` (centres undefined) the entry was “inactive”.
Consider `CCCC/C(C)=N\NC(=O)CNS(=O)(=O)c1ccc([N+](=O)[O-])cc1`, for which the result was inactive.
Turning to `CCCC(=O)Nc1sc2c(c1C#N)CCCCC2`, the molecule was classed as inactive.
With `Oc1ccc(C=Nc2ccc3ncccc3c2)c(O)c1` the entry was “inactive”.
Consider `CCCCN1C[C@H](O)[C@@H](O)[C@H](O)[C@H]1CO`, for which the molecule was classed as inactive.
As to `COc1cccc2cc(C(=O)N(C)C)c(=O)oc12`, the outcome was inactive.
With `CC1CCN(CC(=O)N2c3ccccc3CCc3ccccc32)CC1` the entry was “inactive”; with `CCOc1ccc(C2/C(=C(\O)c3c(C)[nH]c(C(=O)OC)c3C)C(=O)C(=O)N2CCN(C)C)cc1` (centres undefined), “inactive”; with `O=C(NCc1ccccn1)c1c(O)c2cccc3c2n(c1=O)CC3`, “inactive”.
With `COC(C)(C)[C@H](O)COc1c2ccoc2cc2oc(=O)ccc12`, the molecule was classed as inactive.
Turning to `Nc1c(NCCN2CCOCC2)c2ccccc2oc1=O`, the call was inactive.
In the case of `O=C(Nc1cccc(-c2nnc(-c3ccccc3)o2)c1)C1CCCCC1`, the outcome was inactive.
For `COc1ccc(C(C)=O)cc1CSc1nc2ccccc2o1`, the call was inactive.
Take `O=C(Nc1cccc2ccccc12)c1onc2c1CCCC2`: the outcome was inactive.
For the molecule `CNC(=O)C1C(=S)NC(N)=C(C#N)C1c1ccccc1` (centres undefined), the result was inactive.
The same measure for `CC(C(=O)NC(=O)NCc1ccccc1)N1C(=O)c2ccccc2C1=O` (centres undefined): “inactive”.
With `CCOC(=O)c1c(-c2ccc(C)cc2)csc1NC(=O)/C(C#N)=C/c1ccc(O)c(OC)c1` the entry was “inactive”; with `CCN(CC)S(=O)(=O)c1ccc(NC2CCCc3ccccc32)nc1` (centres undefined), “inactive”.
On to `Cc1ccc(C(=O)NCCc2nnc(SCC(=O)Nc3nc(-c4ccccc4)cs3)n2C)cc1`, for which the molecule was classed as inactive.
With `CCn1c(CNc2ccc(OC)cc2)nnc1SCC(=O)c1ccc(OC)cc1`, the molecule was classed as inactive.
Consider `CCN(CC)c1ccc(NC2=C(Cl)C(=O)c3ccccc3C2=O)cc1`, for which the molecule was classed as inactive.
`CCCC(=O)Nc1ccc(C)c(O)c1`: the molecule was classed as inactive.
`CCn1c(Cc2ccc(OC)cc2)nnc1SCC(=O)Nc1cccc(C(=O)OC)c1`: the molecule was classed as inactive.
With `Cc1sc2c(=O)n3c(nc2c1C(=O)NCCCN1CCOCC1)CCCCC3` the entry was “inactive”; with `CC(=O)ON1C(C)(C)CC(OC(=O)c2ccccc2)CC1(C)C`, “inactive”; with `O=C(COC(=O)c1cccnc1Nc1cccc(C(F)(F)F)c1)NCc1ccc2c(c1)OCO2`, “inactive”.
Turning to `CC(C)c1cc(=O)oc2c3c4c(cc12)CCCN4CCC3`, the molecule was called inactive.
Consider `CNC(=S)N/N=C(\C)c1ccc(N2CCOCC2)cc1`, for which the result was inactive.
As for `O=S(=O)(NCCc1csc(-c2cccnc2)n1)c1ccc2c(c1)OCCO2`, the result was inactive.
Regarding `COc1ccc(CCn2c(N)c(C(=O)NCc3ccco3)c3nc4ccccc4nc32)cc1OC`, the outcome was inactive.
As to `C=CCNc1nnc(SC2CC(=O)N(c3ccc(OC)cc3)C2=O)s1` (centres undefined), the result was inactive.
For `OCCn1c(C(F)(F)F)nc2ccccc21`, the call was inactive.
Take `O=C(Nc1ccccc1Cl)NC1(C(=O)N2CCCC2)CCCCC1`: the outcome was inactive.
With `O=C(N/N=C/c1ccc(O)c(O)c1O)/C(=C/c1ccc([N+](=O)[O-])cc1)NC(=O)c1ccccc1`, the result was inactive.
For `Cc1ccccc1NC(=O)c1ccc2c(c1)OCCO2`, the molecule was classed as inactive.
In the case of `O=C(NNc1nc2cc3c(cc2s1)OCO3)c1cccc(F)c1`, the result was inactive.
With `COc1cccc(OCC(=O)NN=C2c3ccccc3-c3ccccc32)c1` the entry was “inactive”; with `COc1ccc(C(=O)OC2CCN(c3ncc(C(F)(F)F)cc3Cl)CC2)cc1`, “inactive”; with `O=C1[C@H]2[C@H]3[C@H](O)[C@H](O)C/C(=N\OC[C@@H](O)COCc4ccco4)[C@@H]3CC[C@H]2C(=O)N1c1ccc(F)cc1F`, “inactive”.
Regarding `COC(=O)COc1ccc(S(=O)(=O)NCc2ccncc2)cc1`, the result was inactive.
The same measure for `c1ccc2c(c1)CCCC2C1=NCCN1` (centres undefined): “inactive”; for `CC(C[N+](C)(C)C)OC(N)=O` (centres undefined): “inactive”; for `CCOc1c(OC)ccc2c3c(c(=O)oc12)CCCC3`: “inactive”.
`OC1C2CN3CCN(C2)CC1(Cc1ccccc1)C3` (centres undefined): the molecule was called inactive.
`Cc1cc(NC(=O)c2sc(Nc3cccc(C(F)(F)F)c3)nc2N)no1`: the call was inactive.
As to `CCC(C)C1C(C#N)=C(N)Oc2n[nH]c(C)c21` (centres undefined), the call was inactive.
As for `Cc1[nH]nc2c1C(c1ccsc1C)C(C#N)=C(N)O2` (centres undefined), the molecule was called inactive.
For `CCOC(=O)N1CCN(C(=O)c2nn(-c3ccc(C)cc3)c(=O)c3c2c2ccccc2n3C)CC1`, the outcome was inactive.
As to `COc1ccc(C(=O)OCC(=O)c2cc(OC)ccc2OC)c(OC)c1`, the outcome was inactive.
Consider `CCOc1ccc(N(CC(=O)NC2CCCCCC2)S(=O)(=O)c2c(C)noc2C)cc1`, for which the outcome was inactive.
As to `CCCCCn1c(Sc2ccccc2)nc2c1c(=O)[nH]c(=O)n2C`, the result was inactive.
Turning to `CCN(CCNC(=O)Nc1ccc(Cl)cc1)c1ccccc1`, the result was inactive.
Turning to `O=C(c1nnc(Cc2ccc(Cl)cc2)o1)N1CCc2ccccc2C1`, the outcome was inactive.
As to `CN(C)S(=O)(=O)c1cccc(NC(=O)COC(=O)c2cccc(S(=O)(=O)N3CCc4ccccc4C3)c2)c1`, the molecule was called inactive.
Consider `CCOC(=O)c1[nH]c2ccc(OC)cc2c1NC(=S)N1CCN(c2ccccc2)CC1`, for which the molecule was called inactive.
Consider `Cc1cc(C)n(C(=O)CNc2ccc(C)c(C)c2)n1`, for which the call was inactive.
For `O=C(NCc1ccco1)C1CCN(S(=O)(=O)Cc2ccccc2)CC1`, the molecule was called inactive.
The same measure for `COc1ccc(Nc2oc(COc3ccc(Cl)cc3)nc2C#N)cc1`: “inactive”; for `COc1ccc(-c2cc(C(F)F)n3ncc(C(=O)n4ccnc4C)c3n2)cc1`: “inactive”.
For the molecule `COC(=O)C1=C(C)N(c2ccc(F)c(Cl)c2)C(=O)C1`, the molecule was classed as inactive.
The same measure for `COc1cc(SC#N)ccc1N=Cc1c(C)[nH]n(-c2cccc3ccccc23)c1=O`: “inactive”.
As to `COc1ccccc1CN=Cc1[nH]c2ccc(Br)c(Cl)c2c1O`, the molecule was classed as inactive.
For the molecule `CCOC(=O)c1c(C2COc3ccccc3O2)csc1NC(=O)c1ccccc1` (centres undefined), the result was inactive.
The same measure for `O=C(CSc1ncnc2c1nnn2-c1ccc(F)cc1)NCC1CCCO1` (centres undefined): “inactive”; for `COC(=O)Nc1nc2c(s1)CCCC2`: “inactive”.
With `Cc1cc(C)c2c(=O)n(CC(=O)NCCCN3CCOCC3)sc2n1` the entry was “inactive”; with `CN1/C(=C\C(=S)NC(=O)c2ccc([N+](=O)[O-])cc2)C(C)(C)c2ccccc21`, “inactive”.
Regarding `COc1ccc(NC(=O)CCCn2c(=O)c3sccc3n(Cc3ccccc3)c2=O)cc1`, the molecule was classed as inactive.
`COC(=O)C1=C(C)N(Cc2ccco2)C(=O)N[C@@H]1c1cccc(C(F)(F)F)c1`: the molecule was classed as inactive.
For the molecule `CC(C)(C)c1ccc(CNc2ccc([N+](=O)[O-])cn2)cc1`, the molecule was called inactive.
With `Cc1cc(Nc2ccccc2)nn1C(=O)c1ccccc1` the entry was “inactive”; with `COc1ccc(C(=O)CCN2CCCCCC2)cc1`, “inactive”; with `O=C(NCCOc1ccccc1)C(c1ccccc1)c1ccccc1`, “inactive”.
For `CCCCNS(=O)(=O)c1ccc2nc(-c3cccnc3)cc(C(=O)NC3CC3)c2c1`, the molecule was called inactive.
Consider `CCN(CC)S(=O)(=O)c1ccc(-c2nnc(SCc3nnc(-c4ccccc4)o3)o2)cc1`, for which the outcome was inactive.
As for `C=C1C(O)C[C@H]2C(=C)CCC3[C@H](OC(=O)[C@]3(O)CO)[C@@H]12` (some centres undefined), the molecule was classed as inactive.
Turning to `O=S(=O)(c1cccc2ccccc12)N1CCSC1`, the molecule was classed as inactive.
Consider `COCCn1c(=NC(=O)CSCC(=O)Nc2cc(C)on2)sc2cc(C(=O)OC)ccc21`, for which the outcome was inactive.
Turning to `O=C(CCNc1cc(Cl)cc(Cl)c1)c1ccco1`, the call was inactive.
As to `c1ccc(-c2cc3n(c2)CCc2ccccc2-3)cc1`, the call was inactive.
Consider `[N-]=[N+]=NC1C[C@H](n2ccc(=O)[nH]c2=O)O[C@@H]1CO` (some centres undefined), for which the outcome was inactive.
For the molecule `O=C(Nc1cccc(C(F)(F)F)c1)NC1CCCCC1`, the result was inactive.

The values are drawn from PubChem BioAssay AID1047 (SRMLSC, 2008).
